Test [1] is described as follows: qHTS assay to identify small molecule antagonists of the sonic hedgehog signaling (Shh) pathway (AID 1259369; calls by dose curve; further: nearly all actives have a fitted effect of over 45% in size; further: potency means the concentration at half of the fitted maximal effect). In outline:
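Screening used 3T3Gli1-Luc cells at 2,000 per well, compounds delivered in DMSO, and conditioned medium as agonist stimulus; plates incubated 24hr at 37 C and 5% CO2 before a 30min luciferase step.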
Background: qHTS replaces the single test concentration by a dilution series.

Test [2] is described as follows: qHTS assay to identify small molecule agonists of the estrogen receptor beta (ER-beta) signaling pathway - cell viability counter screen (AID 1259380). Further: nearly all actives have a fitted effect of over 30% in size. Further: potency means the concentration at half of the fitted maximal effect. Put shortly:
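Viability of ER-beta-UAS-bla HEK293T cells was determined by CellTiter-Glo luminescence following 16 hr treatment with test compounds at 37C.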

Test [3] is described as follows: qHTS assay to identify small molecule antagonists of the estrogen receptor beta (ER-beta) signaling pathway - cell viability counter screen (AID 1259382). Further: nearly all actives have a fitted effect of over 55% in size. Further: potency means the concentration at half of the fitted maximal effect. Put shortly: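 Tox21 10K library tested in qHTS format on ER-beta-bla HEK293T cells stimulated with 1nM E2; 16 hr treatment at 37C. Same-well CellTiter-Glo luminescence served as the cell viability measure.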
The nature of test [4]: qHTS assay to identify small molecule agonists or antagonists of the thyroid stimulating hormone receptor (TSHR) signaling pathway - wild type cell line counter screen (AID 1259384; calls by dose curve). In outline: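 Counter screen in untransfected Hek293: compounds (15-point titration, triplicate) plus phosphodiesterase inhibitor Ro20-1724 added after 18 h plating; 30 min RT. Intracellular cAMP via competitive d2/cryptate immunoassay, 1 h incubation.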

A short description of test [5]: qHTS assay to identify small molecule agonists of the estrogen receptor alpha (ER-alpha) signaling pathway in the presence of an antagonist - cell viability counter screen (AID 1259386).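 Further: cells exposed to compounds for 22 h at 37 °C before the viability read; nearly all actives have a fitted effect of over 30% in size.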 Further: potency means the concentration at half of the fitted maximal effect. Put shortly: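 Fluorescent CellTiter-Fluor viability signal from VM7Luc4E2 cells, with the reagent added during the final hour of a 22hr compound exposure at 37C in the presence of 10.0nM ICI-182,780.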

For test [6], the target named is Progesterone receptor (Homo sapiens) (UniProt P06401). Description: qHTS assay to identify small molecule agonists of the progesterone receptor (PR) signaling pathway (AID 1346784; calls by dose curve; further: nearly all actives have a fitted effect of over 30% in size). In outline:
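Compounds were tested for PR agonism in HEK 293T cells bearing a beta-lactamase gene under UAS control. Treatment lasted 16 hr at 37C; signal came from fluorescence of a FRET substrate.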

The target is the same in test [7]. The experiment in a line: qHTS assay to identify small molecule antagonists of the progesterone receptor (PR) signaling pathway (AID 1346795; active means well fitted inhibition curve with a large enough effect in the signal ratio in the repeat runs, not every such curve was filed as active; the % refers to the signal ratio; further: potency means the concentration at half of the fitted maximal effect). Put shortly: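 In HEK293T cells bearing the PR-UAS-bla reporter, compound effects on promegestone-driven (1 nM) beta-lactamase expression are assessed after 16 hr using a fluorescent FRET substrate incubated 2 hr at room temperature.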

Test [8] in a line: qHTS assay to identify small molecule antagonists of the progesterone receptor (PR) signaling pathway - cell viability counter screen (AID 1346798). Further: nearly all actives have a fitted effect of over 50% in size. Further: potency means the concentration at half of the fitted maximal effect. Put shortly: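 Following a 4 hr attachment, PR-UAS-bla HEK293T cells in charcoal-stripped FBS medium were exposed to compounds with R5020 for 16 hr; CellTiter-Glo was added and luminescence read after 30 min at room temperature.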

Test [9] in a line: qHTS assay to identify small molecule agonists of the progesterone receptor (PR) signaling pathway - cell viability counter screen (AID 1346799; calls by dose curve; further: nearly all actives have a fitted effect of over 45% in size; further: potency means the concentration at half of the fitted maximal effect). In outline: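 Here, 3,000 PR-UAS-bla HEK293T cells per well were treated with compounds for 16 hr after a 6 hr preincubation at 37C and 5% CO2; cell viability is the CellTiter-Glo luminescence signal.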
Test [10] is described as follows: qHTS assay to identify small molecule antagonists of the TGF-beta/Smad signaling pathway - cell viability counter screen (AID 1346824). Further: nearly all actives have a fitted effect of over 50% in size. Put shortly:
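Cytotoxicity counter-screen run in the same wells as the beta-lactamase Smad reporter read: CellTiter-Glo luminescence after 30 min at room temperature. HEK 293T SBE-bla cells had 5 hr compound exposure at 37 C with TGF-beta1 (0.25 ng/mL stock).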

A short description of test [11]: qHTS assay to identify small molecule agonists of the TGF-beta/Smad signaling pathway - cell viability counter screen (AID 1346829). Further: top concentration of the series differs between compounds; nearly all actives have a fitted effect of over 45% in size. In outline:
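Cytotoxicity counter screen: CellTiter-Glo luminescence (30 min, room temperature) measured in the SBE-bla HEK 293T reporter wells after 5 hr compound treatment at 37 C and the 2 hr substrate step.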

Test [12] in a line: qHTS assay to identify small molecule agonists of the TGF-beta/Smad signaling pathway (AID 1346859; active means well fitted activation curve with a large enough effect in the signal ratio in the repeat runs, not every such curve was filed as active; the % refers to the signal ratio; further: series mostly up to about 77 µM). Put shortly:
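Each well held 4,000 SBE-bla HEK 293T cells incubated overnight before compound addition; 5 hr later the cleavable FRET substrate went on for 2 hr at room temperature, and fluorescence was read at two emissions.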

Test [13] has as its target Thyrotropin-releasing hormone receptor (Homo sapiens) (UniProt P34981). The experiment in a line: qHTS assay to identify small molecule agonists of the thyrotropin-releasing hormone receptor (TRHR) signaling pathway (AID 1346891; calls by dose curve; further: series mostly up to about 58 µM). Put shortly: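 Screening of agonists relied on calcium signalling in HEK293 cells expressing human TRHR: dye loading 2 h at 37 °C preceded compound addition and a 3-min fluorescence time course.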

A short description of test [14]: qHTS assay to identify small molecule agonists of the androgen receptor (AR) signaling pathway in the presence of an antagonist - cell viability counter screen (AID 1259379).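 Further: MDA-kb2 human breast cancer cells carrying an MMTV luciferase reporter; series mostly up to about 92 µM; nearly all actives have a fitted effect of over 25% in size.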 Put shortly:
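In MDA-kb2 cells (human breast carcinoma, MMTV-luciferase), compounds at 15 concentrations plus 3.0uM nilutamide; 16 hr, 37C, 0% CO2; CellTiter-Fluor fluorescence read for viability.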

Test [15] has as its target Androgen receptor (Homo sapiens) (UniProt P10275). The experiment in a line: qHTS assay to identify small molecule agonists of the androgen receptor (AR) signaling pathway in the presence of an antagonist (AID 1259381; calls by dose curve; further: nearly all actives have a fitted effect of over 15% in size). Put shortly: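 Here, 15-concentration compound series were pin-transferred onto MDA-kb2 MMTV-luciferase cells already dosed with nilutamide (3.0uM final). After 16hr at 37C, ONE-Glo was added and luminescence read 30min later at room temperature.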

In test [16] the target is Estrogen receptor (Homo sapiens) (UniProt P03372). The experiment in a line: qHTS assay to identify small molecule agonists of the estrogen receptor alpha (ER-alpha) signaling pathway in the presence of an antagonist (AID 1259383; calls by dose curve; further: top concentration of the series differs between compounds; nearly all actives have a fitted effect of over 15% in size). In outline: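 In VM7Luc4E2 cells, 4,000 per well, compounds at 15 concentrations were co-incubated 22hr at 37C with 10.0nM final ICI-182,780. Luminescence from the stably transfected 4×ERE-luciferase reporter was recorded 30min after ONE-Glo addition.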

Test [17] addresses Thyrotropin-releasing hormone receptor (Homo sapiens) (UniProt P34981). Description: qHTS assay to identify small molecule antagonists of the thyrotropin-releasing hormone receptor (TRHR) signaling pathway (AID 1346877; active means well fitted inhibition curve with a large enough effect in the repeat runs, not every such curve was filed as active; further: series mostly up to about 51 µM). In outline:
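In this cell-based calcium flux format, HEK293 cells expressing TRHR received test compound for 5 min before the agonist TRH (1 nM final). Dye loading lasted 2 h at 37 °C.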

The target in test [18] is Thyrotropin receptor (Homo sapiens) (UniProt P16473). The experiment in a line: qHTS assay to identify small molecule antagonists of the thyroid stimulating hormone receptor (TSHR) signaling pathway (AID 1259385; calls by dose curve; further: nearly all actives have a fitted effect of over 20% in size; further: potency means the concentration at half of the fitted maximal effect). In outline: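 Antagonist mode: compound-treated TSHR-expressing HEK293 cells were stimulated with 1.5 ng/mL TSH (final) in presence of Ro20-1724 for 30 min at RT. HTRF cAMP detection after 1 h; each compound tested at 15 concentrations, triplicate.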

Test [19] addresses Estrogen receptor beta (Homo sapiens) (UniProt Q92731). Description: qHTS assay to identify small molecule agonists of the estrogen receptor beta (ER-beta) signaling pathway (AID 1259377; active means well fitted activation curve with a large enough effect in the signal ratio in the repeat runs, not every such curve was filed as active; the % refers to the signal ratio). In outline: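 Read-out: beta-lactamase FRET fluorescence. Cell line: ER-beta-UAS-bla HEK293T in 2% charcoal-stripped FBS. Exposure: 16 hr at 37C. Substrate step: 2 h at room temperature.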

Test [20] shares this target. Description: qHTS assay to identify small molecule antagonists of the estrogen receptor beta (ER-beta) signaling pathway (AID 1259378; active means well fitted inhibition curve with a large enough effect in the signal ratio in the repeat runs, not every such curve was filed as active; the % refers to the signal ratio). Put shortly: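 Antagonist mode: compounds added to beta-lactamase reporter HEK293T ER-beta-UAS cells stimulated with E2 (1nM final), 16 hr at 37C. LiveBLAzer B/G FRET substrate, 2 hours room temperature, fluorescence read-out.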

The structures appear in SMILES notation. Results filed as inconclusive are left out. Active and inactive are the calls of the source. Unless noted, the call rests on the fitted dose curve; in most records, active means well fitted curve in the direction sought with a large enough effect in the repeat runs; inconclusive means weak or mixed curves; inactive means no such curve, though single readings can be large; an effect the other way counts as inactive or inconclusive.

Androgen receptor (Homo sapiens), sequence (P10275 whole entry, looked up): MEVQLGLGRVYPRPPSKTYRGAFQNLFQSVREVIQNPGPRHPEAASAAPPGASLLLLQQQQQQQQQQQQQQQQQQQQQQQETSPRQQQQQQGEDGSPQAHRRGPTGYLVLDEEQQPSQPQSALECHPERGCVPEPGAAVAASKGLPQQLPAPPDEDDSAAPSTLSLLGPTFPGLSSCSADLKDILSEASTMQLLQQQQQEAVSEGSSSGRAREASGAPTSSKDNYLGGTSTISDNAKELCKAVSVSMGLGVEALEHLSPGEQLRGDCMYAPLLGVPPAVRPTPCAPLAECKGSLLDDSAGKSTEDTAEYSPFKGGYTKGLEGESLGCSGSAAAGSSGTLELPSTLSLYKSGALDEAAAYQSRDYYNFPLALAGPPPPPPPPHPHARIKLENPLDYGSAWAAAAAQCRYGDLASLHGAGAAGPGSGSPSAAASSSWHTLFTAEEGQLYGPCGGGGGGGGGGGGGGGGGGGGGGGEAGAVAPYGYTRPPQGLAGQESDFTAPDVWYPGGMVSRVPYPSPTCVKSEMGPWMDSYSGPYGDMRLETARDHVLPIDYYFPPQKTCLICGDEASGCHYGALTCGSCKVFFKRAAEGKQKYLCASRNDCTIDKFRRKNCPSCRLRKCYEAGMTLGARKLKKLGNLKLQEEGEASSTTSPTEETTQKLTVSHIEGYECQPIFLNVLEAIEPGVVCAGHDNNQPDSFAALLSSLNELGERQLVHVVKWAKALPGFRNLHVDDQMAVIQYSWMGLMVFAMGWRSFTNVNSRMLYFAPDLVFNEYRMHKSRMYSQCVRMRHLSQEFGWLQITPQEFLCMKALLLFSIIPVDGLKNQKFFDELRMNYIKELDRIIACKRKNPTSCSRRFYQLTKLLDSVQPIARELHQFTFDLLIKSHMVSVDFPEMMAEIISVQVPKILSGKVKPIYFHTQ
Estrogen receptor beta (Homo sapiens), sequence (Q92731 whole entry, looked up): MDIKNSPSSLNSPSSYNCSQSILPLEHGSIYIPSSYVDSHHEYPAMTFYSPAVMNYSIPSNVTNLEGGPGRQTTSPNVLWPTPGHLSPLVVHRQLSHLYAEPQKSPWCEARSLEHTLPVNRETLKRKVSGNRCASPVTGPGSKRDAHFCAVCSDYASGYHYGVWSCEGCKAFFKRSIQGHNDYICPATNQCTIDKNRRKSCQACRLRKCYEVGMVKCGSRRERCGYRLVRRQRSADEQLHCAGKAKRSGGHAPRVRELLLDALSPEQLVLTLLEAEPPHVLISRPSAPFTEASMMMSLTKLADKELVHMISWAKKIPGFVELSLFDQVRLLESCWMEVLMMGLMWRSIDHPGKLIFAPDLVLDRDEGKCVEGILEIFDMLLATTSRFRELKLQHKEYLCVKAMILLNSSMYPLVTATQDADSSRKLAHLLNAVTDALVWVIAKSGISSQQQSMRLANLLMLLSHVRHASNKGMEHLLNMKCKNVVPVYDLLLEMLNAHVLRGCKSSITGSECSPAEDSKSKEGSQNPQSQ
Progesterone receptor (Homo sapiens), sequence (P06401 whole entry, looked up): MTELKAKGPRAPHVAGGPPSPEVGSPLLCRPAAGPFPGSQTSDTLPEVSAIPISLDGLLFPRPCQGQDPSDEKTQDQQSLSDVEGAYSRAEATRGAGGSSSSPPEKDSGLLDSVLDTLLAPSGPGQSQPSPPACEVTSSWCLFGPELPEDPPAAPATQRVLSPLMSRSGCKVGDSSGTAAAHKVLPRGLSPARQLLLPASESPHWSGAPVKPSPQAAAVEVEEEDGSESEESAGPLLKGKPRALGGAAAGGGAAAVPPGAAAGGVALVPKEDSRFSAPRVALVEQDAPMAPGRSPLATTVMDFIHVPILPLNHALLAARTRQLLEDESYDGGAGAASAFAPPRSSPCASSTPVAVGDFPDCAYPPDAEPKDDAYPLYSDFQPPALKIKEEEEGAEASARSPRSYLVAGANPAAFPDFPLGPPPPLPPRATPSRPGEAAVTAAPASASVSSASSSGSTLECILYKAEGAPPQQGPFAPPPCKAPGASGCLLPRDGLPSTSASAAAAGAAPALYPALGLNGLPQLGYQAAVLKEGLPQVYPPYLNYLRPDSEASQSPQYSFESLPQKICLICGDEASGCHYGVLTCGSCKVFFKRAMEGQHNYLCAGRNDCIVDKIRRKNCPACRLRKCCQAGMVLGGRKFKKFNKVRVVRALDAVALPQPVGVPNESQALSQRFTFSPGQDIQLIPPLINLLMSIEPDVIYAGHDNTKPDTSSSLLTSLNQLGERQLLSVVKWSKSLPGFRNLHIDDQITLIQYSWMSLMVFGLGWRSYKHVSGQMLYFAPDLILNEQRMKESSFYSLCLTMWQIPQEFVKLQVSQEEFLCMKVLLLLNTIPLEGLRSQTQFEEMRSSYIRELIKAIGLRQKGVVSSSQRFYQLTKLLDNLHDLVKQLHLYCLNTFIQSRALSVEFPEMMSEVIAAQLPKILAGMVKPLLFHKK
Thyrotropin-releasing hormone receptor (Homo sapiens), sequence (P34981 whole entry, looked up): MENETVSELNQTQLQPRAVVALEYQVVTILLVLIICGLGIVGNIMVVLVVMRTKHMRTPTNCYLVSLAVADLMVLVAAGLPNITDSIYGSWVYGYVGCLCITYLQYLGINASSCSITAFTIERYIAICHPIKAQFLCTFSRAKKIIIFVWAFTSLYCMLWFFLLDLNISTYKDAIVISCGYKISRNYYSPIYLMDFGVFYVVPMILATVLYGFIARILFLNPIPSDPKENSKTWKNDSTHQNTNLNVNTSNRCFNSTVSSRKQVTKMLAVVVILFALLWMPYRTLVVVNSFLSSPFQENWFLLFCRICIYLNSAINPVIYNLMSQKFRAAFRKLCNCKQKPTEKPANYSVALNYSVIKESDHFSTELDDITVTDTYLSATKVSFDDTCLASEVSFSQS
Thyrotropin receptor (Homo sapiens), sequence (P16473 whole entry, looked up): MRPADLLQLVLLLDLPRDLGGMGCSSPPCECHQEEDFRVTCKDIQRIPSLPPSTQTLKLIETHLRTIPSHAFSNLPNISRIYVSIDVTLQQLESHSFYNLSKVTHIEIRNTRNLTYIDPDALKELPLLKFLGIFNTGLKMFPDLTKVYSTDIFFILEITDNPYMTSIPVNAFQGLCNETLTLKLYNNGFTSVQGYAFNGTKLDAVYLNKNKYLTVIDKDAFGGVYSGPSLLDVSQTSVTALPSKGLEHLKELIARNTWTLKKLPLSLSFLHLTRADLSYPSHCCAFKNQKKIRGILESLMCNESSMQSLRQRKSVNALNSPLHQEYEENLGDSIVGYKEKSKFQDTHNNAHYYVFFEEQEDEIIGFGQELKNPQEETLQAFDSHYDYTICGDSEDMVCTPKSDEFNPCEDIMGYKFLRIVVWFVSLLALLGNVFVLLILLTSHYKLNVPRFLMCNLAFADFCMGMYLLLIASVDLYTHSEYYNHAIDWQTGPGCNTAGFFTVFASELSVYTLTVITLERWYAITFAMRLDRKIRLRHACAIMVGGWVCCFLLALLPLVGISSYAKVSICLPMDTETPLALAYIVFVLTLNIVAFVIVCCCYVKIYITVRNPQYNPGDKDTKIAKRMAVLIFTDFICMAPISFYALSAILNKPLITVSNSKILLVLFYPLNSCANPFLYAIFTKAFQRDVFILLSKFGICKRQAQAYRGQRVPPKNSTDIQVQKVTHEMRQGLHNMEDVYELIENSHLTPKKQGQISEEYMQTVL
Estrogen receptor (Homo sapiens), sequence (P03372 whole entry, looked up): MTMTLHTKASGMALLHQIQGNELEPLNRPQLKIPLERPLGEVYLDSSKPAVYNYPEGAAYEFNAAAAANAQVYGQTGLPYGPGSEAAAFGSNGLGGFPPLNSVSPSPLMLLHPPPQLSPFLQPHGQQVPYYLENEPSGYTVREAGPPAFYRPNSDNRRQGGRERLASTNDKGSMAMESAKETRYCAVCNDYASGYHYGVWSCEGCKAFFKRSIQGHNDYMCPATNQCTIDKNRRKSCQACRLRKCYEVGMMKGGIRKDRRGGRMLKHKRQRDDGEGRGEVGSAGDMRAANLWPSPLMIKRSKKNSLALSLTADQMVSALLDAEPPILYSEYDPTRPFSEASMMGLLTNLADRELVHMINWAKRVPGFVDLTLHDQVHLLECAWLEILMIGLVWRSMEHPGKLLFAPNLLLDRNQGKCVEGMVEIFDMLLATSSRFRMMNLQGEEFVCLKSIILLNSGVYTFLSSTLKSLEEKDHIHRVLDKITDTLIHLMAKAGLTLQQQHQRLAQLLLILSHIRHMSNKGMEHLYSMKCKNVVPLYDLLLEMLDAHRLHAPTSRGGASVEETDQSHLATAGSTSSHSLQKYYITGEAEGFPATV

On to `O=[N+]([O-])c1ccc(Nc2ccc(Nc3ccccc3)c(S(=O)(=O)O)c2)c([N+](=O)[O-])c1`, for which the Potency entry in test [1], in [2], in test [3], in test [6], in [7] and in test [8] was “inactive” throughout. Further, the Potency result in test [9], in test [10], in test [11], in test [12] and in [13] was “inactive” throughout. The result in test [4] was inactive. In addition, the Potency in [5] was 54.5 µM (active).

In the case of `Oc1ccc(Cl)c2cccnc12`, the Potency is 0.596 µM (active) in test [1] and 3.76 µM (active) in test [7]. For the same compound, the Potency entry in test [14], in test [15], in test [3], in test [16], in test [5] and in test [6] was “inactive” each time. For the same compound, the Potency entry in [10], in test [11], in test [12] and in [13] was “inactive” in each case. In addition, the outcome in test [17] was inactive.

Take `OCCN1CCN(CCCN2c3ccccc3Sc3ccc(Cl)cc32)CC1`: the Potency in test [1] was 11.9 µM (active); in test [2] it was 23.7 µM (active); in test [3] it was 13.3 µM (active); in test [18], 29.8 µM (active); in test [8], 23.7 µM (active); in test [9], 13.3 µM (active). In addition, the Potency result in [16], in [5], in [10], in test [11], in test [12] and in test [13] was “inactive” throughout.

As to `O=C(OCC(O)CO)c1ccccc1Nc1ccnc2cc(Cl)ccc12` (centres undefined), the Potency was 7.5 µM (active) in test [1] and 21.1 µM (active) in [7]. For the same compound, the Potency result in test [14], in [15], in test [16], in test [5], in test [6] and in [10] was “inactive” in each case. In addition, the Potency result in test [12] and in test [13] was “inactive” in each case. For the same compound, the call in [17] was inactive.

Regarding `O=C(Nc1cccc2c(=O)cc(-c3nn[nH]n3)oc12)c1ccc(OCCCCc2ccccc2)cc1`, the Potency entry in test [19], in [20], in test [14], in test [18], in [5] and in [6] was “inactive” in each case. Further, the Potency entry in test [7], in test [8], in [10], in [11] and in test [13] was “inactive” throughout. In addition, the Potency in [2] was 10.6 µM (active). Besides, in [4], the outcome was inactive.

`CC1CC(OC(=O)C(O)c2ccccc2)CC(C)(C)N1C` (centres undefined): the Potency result in test [19], in test [20], in test [14], in test [2], in [3] and in test [18] was “inactive” in each case. For the same compound, the Potency entry in test [5], in [6], in test [7], in [8], in [9] and in [10] was “inactive” in each case. Also, the Potency result in test [11], in test [12] and in test [13] was “inactive” each time. The result in [4] and in test [17] was inactive.

Consider `COc1ccccc1N1CCN(CC(O)COc2cccc3ccccc23)CC1` (centres undefined), for which the Potency result in test [19], in test [14], in test [18], in [5], in test [6] and in [10] was “inactive” in each case. Further, the Potency result in test [11] and in test [12] was “inactive” throughout. Besides, the Potency in test [2] is 5.96 µM (active); in [3] it was 5.96 µM (active); in [9], 33.5 µM (active).

Consider `CCC(OCCCOC)OC(C)=O` (centres undefined), for which the Potency entry in test [19], in test [14], in test [2], in [3], in test [18] and in test [5] was “inactive” each time. The Potency result in test [6], in [7], in test [8], in [9], in test [10] and in test [11] was “inactive” each time. Further, the Potency result in [12] and in [13] was “inactive” throughout. In addition, the outcome in test [17] was inactive.

With `CC(=O)OCC(=O)NCCCOc1cccc(CN2CCCCC2)c1`, the Potency result in test [19], in test [14], in test [2], in test [15], in test [3] and in test [18] was “inactive” each time. In addition, the Potency result in test [5], in test [6], in test [7], in test [9], in test [10] and in [11] was “inactive” throughout. Besides, the Potency result in test [12] was “inactive”. Further, the call in test [4] was inactive.

(Values after PubChem BioAssay (Tox21).)
